# Most compounds without a hit are left out; they make up all but 3% or so of the library.
# SNCA expr inh – inhibitors of alpha-synuclein (SNCA) gene expression; 140,000 tested, 0.17% active; AID 1671194; Potency, µM (highest dose often 57.2 µM), actives largely listed as inhibitors; HEK-293 SNCA-luciferase knock-in, luminescence, 24 h; also: nearly all actives have a fitted effect of over 45% in size
# KDM5B inhibitor – inhibitors of human KDM5B histone demethylase; 220,000 tested, 2.6% active; Q9UGL1; KDM5B demethylase, FDH-coupled NADH fluorescence (FDH is formaldehyde dehydrogenase); Potency, µM (titrated, usually from 57.7 µM), hits mostly inhibitors; also: nearly all actives have a fitted effect of over 70% in size
#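 Here, H3K4me3 peptide (12.5 µM in substrate mix) is demethylated by KDM5BΔAP, 200 nM final, after 10 min compound exposure. Formaldehyde product is coupled through FDH (0.25 U/mL in mix) to NADH fluorescence; 30-min ΔRFU feeds dose-response curves.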
# IP6K1 inh – IP6K1 kinase inhibition | Q92551 | IP6K1 kinase, ADP-Glo luminescence, 2 h; active compounds read low | activity change, % (series mostly up to about 58 µM) | 140,000 tested, 0.81% active | AID 1645851; in the data active = activity change below about -25%
# Target sequence (Q92551 whole entry, looked up): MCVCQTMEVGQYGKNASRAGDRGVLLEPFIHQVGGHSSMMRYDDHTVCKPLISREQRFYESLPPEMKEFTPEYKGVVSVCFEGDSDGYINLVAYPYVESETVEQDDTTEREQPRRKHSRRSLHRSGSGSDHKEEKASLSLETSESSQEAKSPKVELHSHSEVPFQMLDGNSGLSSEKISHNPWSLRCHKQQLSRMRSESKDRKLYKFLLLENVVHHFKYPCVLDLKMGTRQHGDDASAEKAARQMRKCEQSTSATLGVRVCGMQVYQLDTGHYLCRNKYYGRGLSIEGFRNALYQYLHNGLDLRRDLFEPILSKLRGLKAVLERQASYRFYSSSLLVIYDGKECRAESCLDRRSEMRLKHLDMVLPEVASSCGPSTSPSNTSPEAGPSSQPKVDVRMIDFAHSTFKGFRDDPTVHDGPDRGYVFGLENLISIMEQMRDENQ
#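 ADP-Glo luminescence measures ADP made by human IP6K1 during a 2 h RT reaction with ATP/IP6 (mix at 1.3 mM/130 uM); top library doses 57.5 and 19.1 uM final.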
# SNCA viab count – counter-screen for SNCA expression inhibitors: cell viability | Potency, µM (titrated, usually from 57.1 µM), usual class: cytotoxic | AID 1671193 | 150,000 tested, 0.12% active | HEK-293-SNCA-luc viability, GF-AFC fluorescence, 24 h; also: nearly all actives have a fitted effect of over 30% in size
#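 HEK-293-SNCA-luc cells (1500/well) plated 24 h, then exposed 24 h to a dilution series; GF-AFC added 30 min at 37C, fluorescence 405/540 nm; normalised to medium-only and DMSO wells, Hill fit.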
# A number is an active result; - = inactive; ? = inconclusive; . = no result given; ! = not active in a repeat; [ ] = another dose, or the depositor's remark. Unless noted, calls follow the shape of the dose curve; as a rule, active = well fitted curve in the direction sought with a large enough effect; inconclusive = small, poorly fitted or top-dose-only effect, or another doubt; inactive = no such curve, though single readings can be large; an effect the other way counts as inactive or inconclusive.
SMILES,SNCA expr inh,KDM5B inhibitor,IP6K1 inh,SNCA viab count
O=C(c1cc2c(s1)CCCC2)N1CCc2c(nc3cc(-c4ccccc4)[nH]n3c2=O)C1,-,-,-,-
c1coc(-c2nc3ncccc3[nH]2)c1,-,32µM!,-,-
COc1ccc(CSc2nc3ncccc3[nH]2)cc1,-,-,-,-
CC(C)n1cc(-c2cc(C(=O)N3CCC(C)(C)C3)c3ccc(F)cc3n2)cn1,-,32µM,-,-
Cc1nn2c(c1-c1ccccc1[S+](C)(=O)[O-])N(Cc1ccc(C(=O)O)s1)CCC2,4µM,?,-,?
COc1cc(C2c3c(oc4cc(C)c(C)cc4c3=O)C(=O)N2CCCN2CCOCC2)ccc1O (stereo unspecified),-,?,-,-
COc1cc2cc(CN3CCC[C@@H]3CO)c(-c3cccc(Cl)c3)nc2cc1OC,-,25µM,-,-
Cc1ccc(-c2cccc(CN3CCCC3C(=O)NC3CCCC3)c2)cc1Cl (stereo unspecified),.,.,-,.
CC#CCn1cc2c3c(cccc31)[C@H](CC(C)C)N[C@H](C(=O)NCCN(C)C)C2,-,?,-,-
O=C(NCCc1ccccc1)c1cc(-c2ccsc2)c2nncn2n1,-,.,-,-
O=C(NCC1CC1)c1cc(C2CC2)nc2onc(C3CCCN3)c12 (stereo unspecified),-,89µM,-,-
CCN(C)C(=O)CCc1c(C)nn(-c2cccc(C)c2)c1Oc1ccc(F)cc1F,-,32µM,-,-
O=C(Nc1ccccc1)NC1CCN(c2nc3ncccc3o2)CC1,-,25µM!,-,-
c1cncc(-c2ccnc3nc(C4CCC4)nn23)c1,?,?,-,-
COc1ccc(F)cc1-c1ccc(CN2CCC(NC(=O)C(C)(C)C)C2)cc1 (stereo unspecified),.,.,-,.
C#C[C@]1(OC(C)=O)CCC2C3CCc4cc(OC(C)=O)ccc4C3CCC21C (stereo partly specified),.,-,.,.
CCOc1ccc(Cn2c(CNS(=O)(=O)c3ccc(CC)cc3)nc3cccnc32)cc1,-,?,-,-
COc1cccc(-c2ncc3c(n2)OCCN(Cc2ccccc2)C3=O)c1,-,35.5µM,-,-
O=C1CCN(C[C@@H](O)COCc2ccccc2)c2cc3c(cc2CN1C1CCCC1)OCO3,.,.,-,.
COC[C@@H]1CN(c2cnccn2)C[C@H]1C(=O)Nc1ccc(OC)nc1,-,25µM,-,-
O=C(NCC1CC1)c1noc(-c2ccc[nH]c2=O)n1,-,-,-,-
c1ccc(CN2CCNc3cc(-c4ccoc4)ncc3C2)cc1,-,?,-,-
CC(=O)Nc1ccc2oc(-c3ccc(C(C)C)cc3)cc(=O)c2c1,.,-,.,.
Cc1cccnc1CN(C)C(=O)c1ccc2nc(-c3ccccc3)cn2c1,-,28µM,-,-
CN1CCc2[nH]cnc2C12CCN(C(=O)c1cc(=O)[nH]c3ccccc13)CC2,-,20µM,-,-
SMILES,SNCA expr inh,KDM5B inhibitor,IP6K1 inh,SNCA viab count
O=C(CCCc1ccccc1)NCc1nnc2c(-c3nc(C4CC4)no3)cccn12,-,28µM,-,-
CNS(=O)(=O)CCNc1nc(-c2ccccn2)nc2c1c(C)nn2C,-,22µM,-,-
O=C(NC1CC1)c1ccc2nnc(C3CC3)n2c1,-,100µM,-,-
COc1ccccc1-c1nc(-c2nnn3c2COC(c2ccc(Cl)cc2)C3)no1 (stereo unspecified),-,14µM,-,-
COc1cccc(CNC(=O)c2ccc3nc(-c4ccncc4)oc3c2)c1,-,.,-,-
COc1ccc(-c2nc(N3CCOCC3)cc3c2CN(Cc2ccccc2)C3=O)cc1OC,-,-,-,-
CCc1c(C)cc(C(=O)N[C@H]2CCOC[C@H]2C2CCOCC2)c(=O)n1C,-,25µM,-,-
CC(C)C(NC(=O)Cc1ccc2ccccc2c1)C(=O)O (stereo unspecified),.,-,.,.
COc1ccc(NC(=O)CCc2cc3cc(C)ccc3[nH]c2=O)c(OC)c1,-,-,-,-
COCC(=O)N1CCCN(Cc2cccnc2)c2ccccc21,-,-,-,-
Cc1ccc(NC(=O)c2cc3n(n2)CC(c2ccc(Cl)cc2)OC3)cc1C (stereo unspecified),?,?,-,-
COc1ccccc1CNC(=O)C1(CCO)CCN(c2ncccn2)C1 (stereo unspecified),-,20µM,-,-
CN1CCOc2c(C(=O)NCC[S+](C)(=O)[O-])cc(-c3ccccc3)cc21,-,32µM,-,-
Cc1ccc2c(C(=O)N3CCN(C4CCCCC4)CC3)cc(NC(=O)C(C)C)cc2n1,-,11.2µM,-,-
CCOC(=O)CCNC(=O)N1CCc2c(nc(-c3ccccc3)[nH]c2=O)C1,-,-,-,-
O=C(C1CCN(S(=O)(=O)N2CCOCC2)CC1)N1CCc2nc3cc[nH]n3c(=O)c2C1,-,32µM,-,-
Cc1ccc(C)c(C(=O)N[C@@H]2CN(c3ncccn3)C[C@H]2CN(C)C)c1,-,22.4µM,-,-
COc1ccc(-c2cc3c(nc2-c2ccccc2)nc(C(=O)NCCN(C)C)n3C)cn1,-,-,-,-
COc1ccc2[nH]c(=O)c(CCC(=O)NCCc3ccccn3)cc2c1,-,?,-,-
COc1cccc(Nc2cc3c(cn2)NCCN(Cc2ccccc2)C3)c1,-,40µM,-,-
Cc1cc(=O)n(CC(=O)Nc2ccc(Br)cc2F)c(N2CCc3ccccc3C2)n1,?,14.1µM,-,?
O=C(Nc1nc2ccc(F)cc2s1)c1nc(S(=O)(=O)Cc2ccccc2F)ncc1Cl,?,?,-40,?
COc1ccc(-c2ncc3c(n2)OCCN(Cc2ccccc2)C3=O)cc1,-,-,-,-
Cc1cccc(CS(=O)(=O)c2ncc(Cl)c(C(=O)Nc3nnc(C(C)C)s3)n2)c1,?,-,-,?
Cc1ccc(NC(=O)c2cc3n(n2)CC(c2ccc(Cl)cc2)OC3)cc1 (stereo unspecified),-,20µM,-,-
SMILES,SNCA expr inh,KDM5B inhibitor,IP6K1 inh,SNCA viab count
O=C(NC1CCCCC1)c1ccc2nnc(-c3ccoc3)n2c1,-,.,-,-
C=CCNC(=O)[C@@H]1Cc2cn(Cc3c(C)noc3C)c3cccc(c23)[C@H](CC(C)C)N1,-,28µM,-,-
COc1ccc(-c2nc(C(=O)NC3CC3)n3ccccc23)cc1,-,31.6µM,-,-
CCOc1cccc(-c2noc(-c3nnn4c3COC(c3ccc(F)cc3)C4)n2)c1 (stereo unspecified),-,?,-,-
COc1ccc(C(=O)NCCNC(=O)c2cccc(-c3cc(F)ccc3OC)c2)cc1,-,.,-,-
CN(C)c1cccc(C(=O)NCC2CCN(c3cc(-c4ccc(F)cc4)[nH]n3)CC2)c1,-,20µM,-,-
COCCN1CCCC[C@]2(C[C@H](CO)[C@H](c3ccccc3)N2C(=O)CC2CCCC2)C1=O,.,.,-,.
COc1cc(O)ccc1-c1nc2ccc(Br)cn2c1Nc1ccccc1C,?,?,-,14.1µM
O=[S+]1([O-])c2cccnc2OC(COc2ccccc2)CN1C1Cc2ccccc2C1 (stereo unspecified),-,.,-,-
